From PubChem
CYP2C19 activ: increases human CYP2C19 enzyme activity. P33261. recombinant CYP2C19, luciferin-H EGE luminescence; stronger effect = higher value; 0 = fully inhibited enzyme, 1 = untreated enzyme. activation factor at 5 µM. 96,000 tested, under 10 active. AID 1025;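 active = activation factor of at least 2 at 5 µM in the primary screen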;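 also: 0 = wells with 2.5 mM tranylcypromine and 1 = vehicle-only wells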
CYP2C9 activ: increases human cytochrome P450 2C9 activity | P11712 | recombinant CYP2C9, luciferin-H conversion, luminescence; stronger effect = higher value; factor 1 = untreated enzyme, 0 = blocked | activation factor at 5 µM | 96,000 tested, 1.4% active | AID 1024;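 active = activation factor of 2 or more for CYP2C9 at a 5 µM dose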;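 also: 0 = sulfaphenazole-blocked wells and 1 = vehicle-only wells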
Target sequence (P11712 whole entry, looked up): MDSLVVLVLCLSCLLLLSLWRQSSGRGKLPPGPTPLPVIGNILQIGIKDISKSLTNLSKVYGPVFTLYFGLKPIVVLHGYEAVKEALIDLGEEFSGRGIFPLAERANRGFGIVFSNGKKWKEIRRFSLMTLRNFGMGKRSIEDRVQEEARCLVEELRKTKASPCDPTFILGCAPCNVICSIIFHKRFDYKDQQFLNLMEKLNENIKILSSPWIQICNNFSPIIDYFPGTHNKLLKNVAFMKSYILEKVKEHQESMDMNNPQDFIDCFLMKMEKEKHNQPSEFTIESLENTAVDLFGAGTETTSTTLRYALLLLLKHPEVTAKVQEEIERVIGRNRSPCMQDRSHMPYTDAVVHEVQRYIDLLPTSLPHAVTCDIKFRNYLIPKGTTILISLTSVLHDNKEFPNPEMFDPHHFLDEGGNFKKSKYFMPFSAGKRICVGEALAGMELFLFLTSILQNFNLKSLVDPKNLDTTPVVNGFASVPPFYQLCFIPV
DAT uptake mod: human DAT dopamine uptake with cocaine, either direction; AID 449768; LLC-PK1 hDAT cells, [14C]-dopamine uptake with cocaine IC80; actives deviate in either direction; Q01959; B-score at 10 µM; 110,000 tested, 1.3% active;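 active = Z score or B-score, a plate-position-corrected score, falls beyond the plate's 99.7% confidence bounds, in either direction; inactive = both scores lie inside the 99.7% bounds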;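 also: scored against the spread of the other compound wells on the same plate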
D1 mod: allosterically modulates the human D1 dopamine receptor; P21728; HEK293 D1, CRE-luciferase, dopamine EC30 potentiation; actives deviate in either direction; B-score at 10 µM; 58,000 tested, 5.9% active; AID 641;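 active = luminescence count or its row- and column-corrected plate score outside the 99.7% band of the plate's sample wells, on either side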
CYP2C9 inh: human CYP2C9 inhibition; CYP2C9 Supersomes, luciferin-H conversion, luminescence; inhibition, % at 5 µM; 96,000 tested, 20% active; AID 777;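 active = blocking of liver enzyme CYP2C9 beyond about 50% at 5 µM, limit read from the data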
CYP2C19 inh: inhibitors of human CYP2C19. P33261. CYP2C19 Supersomes, luciferin-H EGE luminescence, 30 min. inhibition, % at 5 µM. 96,000 tested, 21% active;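 active = CYP2C19 inhibition above a set limit at 5 µM in the primary screen, cut at about 50% in these data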;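 also: plate controls were negative control wells for no effect and 2.5 mM tranylcypromine positive control for full effect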
* = called active by the depositor; nt = no result given. Compounds with a hit are over-represented: about 28% of the library has one in this group of screens.

SMILES | CYP2C19 activ | CYP2C9 activ | DAT uptake mod | D1 mod | CYP2C9 inh | CYP2C19 inh
Cc1ccc(-c2nc(CCN3C(=O)c4ccccc4C3=O)cs2)cc1 | 0.5 | 0.7 | 2.8 | nt | 30 | 52*
Cc1cccc(S(=O)(=O)c2c(N)n(Cc3ccco3)c3nc4ccccc4nc23)c1 | 0.1 | 0 | 2.7 | -0.3 | 96* | 91*
COC(=O)c1c(-c2ccco2)csc1NC(=O)C1CC=CCC1C(=O)O (stereo not drawn) | 1 | 1 | 1.4 | -0.62 | 4 | 5
Cc1cc2ncn(-c3ncnc4sc5c(c34)CCC(C)C5)c2cc1C (stereo not drawn) | 0.2 | 0.6 | nt | nt | 43 | 80*
O=C1CSC(c2ccc(F)cc2)N1c1nnc(C23CC4CC(CC(C4)C2)C3)s1 (stereo not drawn) | 0.6 | 0.6 | -0.62 | nt | 42 | 41
CN(CC(=O)NCc1ccc(Cl)cc1)S(=O)(=O)c1cccc2nsnc12 | 0.2 | 0.8 | 2.2 | 0.0046 | 20 | 82*
CCN(CC)S(=O)(=O)c1ccc(C(=O)OCC(=O)c2ccc3c(c2)NC(=O)CO3)cc1 | 1 | 0.8 | -0.64 | nt | 20 | -1
COc1ccccc1CNC(=O)C1CC(c2c(Cl)cccc2Cl)=NO1 (stereo not drawn) | 0.2 | 2.2* | -1 | nt | -115 | 84*
COc1ccc(CN2CCOCC2)cc1 | 0.8 | 1.2 | -0.26 | nt | -17 | 18
Cc1cc(C)c(C#N)c(SCSCc2ccccc2)n1 | 0 | 0.3 | -0.13 | nt | 74* | 99*
O=C(Nc1ccc(S(=O)(=O)N2CCCC2)cc1)c1cccnc1 | 0.7 | 0.3 | 0.016 | nt | 71* | 26
COc1ccc(N2CSC3=C(C#N)C(c4cccc(OC)c4OC)CC(=O)N3C2)cc1 (stereo not drawn) | 1 | 0.9 | -0.3 | 0.035 | 7 | -3
Cc1nc2ccccc2c(=O)n1NC(=O)c1c(O)c2ccccc2n(C)c1=O | 0.9 | 1 | nt | -1.3 | 3 | 13
O=C(Nc1ccon1)c1cccc(S(=O)(=O)N2CCCCCC2)c1 | 0.1 | 0.4 | -0.26 | nt | 65* | 93*
C=CCNC(=O)COC(=O)c1cc(S(=O)(=O)N2CCOCC2)ccc1N1CCCCC1 | 1 | 1 | 1.2 | nt | 4 | -3
C=CCc1ccccc1OCC(O)CN1CCN(c2ccccc2OC)CC1 (stereo not drawn) | 0.6 | 1.3 | -0.71 | -6.1* | -33 | 44
CC(C)(CSc1nncn1N)NS(=O)(=O)c1ccc(Cl)cc1 | 0.1 | 0.5 | 0.75 | 0.4 | 51* | 95*
O=C(CC12CC3CC(C1)CC(CC(=O)N1CCCC1)(C3)C2)N1CCCC1 | 1.1 | 1.1 | -0.012 | 0.32 | -15 | -8
COc1ccc(CN(Cc2cc3cc4c(cc3[nH]c2=O)OCO4)C(=O)NC2CCCCC2)cc1 | 1 | 0.1 | 1.1 | 3.4 | 90* | -3
CCN1C(=S)SC(=O)C1=C1C=C(C)N(CCOC)C(C)=C1 | 0.7 | 0.9 | nt | -4* | 12 | 33
COC(=O)c1ccc(NC(=O)CCN2CCN(c3ccccc3)CC2)cc1 | 0.7 | 0.4 | -0.068 | -0.92 | 55* | 26
CSc1nc(-c2ccc(C)cc2)[nH]c1S(=O)(=O)c1ccccc1 | 0.5 | 0.2 | -1.1 | nt | 78* | 46
CCN(CC)c1ccc(C(=O)OCC(=O)NCC2CCCO2)cc1 (stereo not drawn) | 0.6 | 0.7 | 0.49 | nt | 26 | 41
COc1cccc(OCCCCSc2ncccn2)c1 | 0.8 | 0.8 | 0.63 | nt | 20 | 20
O=C(CSc1ncnc2sc3c(c12)CCCCC3)NCc1ccco1 | 0.7 | 0.7 | -0.53 | 4.3 | 31 | 34
SMILES | CYP2C19 activ | CYP2C9 activ | DAT uptake mod | D1 mod | CYP2C9 inh | CYP2C19 inh
CN1CCC(N(C)CC(=O)Nc2cccc(Oc3ccccc3)c2)CC1 | 1.2 | 1.2 | -1.5 | -0.53 | -21 | -22
Cn1c(=O)oc2cc(S(=O)(=O)N3CCCC(C(=O)Nc4ccc5c(c4)OCCO5)C3)ccc21 (stereo not drawn) | 0.7 | 0.9 | 1 | -1.6 | 9 | 27
O=C(CN1C(=O)NC2(CCCCCC2)C1=O)N1CCN(S(=O)(=O)c2ccc(Cl)cc2)CC1 | 0.9 | 0.9 | 0.69 | nt | 10 | 8
Cc1cc(C)n(CC(=O)O)n1 | nt | nt | 0.47 | 0.51 | nt | nt
Cc1[nH]n(-c2ccc([N+](=O)[O-])cc2)c(=O)c1C=NCCN1CCN(C(=O)c2cccc(F)c2)CC1 | 0.7 | 0.5 | 0.25 | nt | 48 | 33
COc1ccc(Cl)cc1NC(=O)C12CCC(C)(C(=O)O1)C2(C)C (stereo not drawn) | 0.2 | 1.6 | -0.5 | nt | -65 | 83*
